Experimental findings from PubChem BioAssay (NCI) are described below.

Compounds without any hit were thinned out: in the full panel of roughly 83,000, 20% have a hit.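 48-hour exposure, single concentration, 96-well plates; percent growth endpoint where 0 means no net growth. Active: below 10.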 Unmarked numbers belong to inactive results. Calls of active or inactive are those of the source.

Test systems include NCI-H23 lung; NCI-H226 lung; NCI-H322M lung; HOP-62 NSCLC; NCI-H460 lung; NCI-H522 lung; A549/ATCC NSCLC; 786-0 renal; COLO 205 colon; DU-145 prostate; K-562 leukemia; MALME-3M melanoma; MDA-MB-231 breast; RXF 393 renal; SF-268 CNS; SF-295 CNS; SF-539 CNS; UACC-257 melanoma; M14 melanoma.
Assay in all cases: NCI-60 one-dose screen, 48 h (100 = growth as untreated, 0 = no growth, -100 = all killed)
Settings in all cases: 10 µM unless noted

Take `COc1ccc([C@H]2[C@H](O)C(=O)N2c2cc(OC)c(OC)c(OC)c2)cc1F`: the growth in the assay with NCI-H23 lung was 22.2%; with NCI-H226 lung, 32.6%; in the assay with NCI-H322M lung, 50.8%; in the assay with HOP-62 NSCLC, 23.7%; in the assay on NCI-H460 lung, 4.56% (active); with NCI-H522 lung it was -56% (active). The growth was 18.5% in the assay with A549/ATCC NSCLC; 12% in the assay with 786-0 renal; -79.1% (active) in the assay on COLO 205 colon; 14.6% in the assay with DU-145 prostate; 8.75% (active) with K-562 leukemia; 65.9% in the assay with MALME-3M melanoma. The growth was 24.5% with MDA-MB-231 breast; 27% in the assay with RXF 393 renal; 37.4% in the assay on SF-268 CNS; 8.48% (active) in the assay with SF-295 CNS; -5.31% (active) in the assay on SF-539 CNS; 57.7% in the assay with UACC-257 melanoma. In the assay on M14 melanoma, the growth was 2.83% (active).

Take `COc1ccc2[nH]cc(-c3csc4nc(-c5ccccc5)cn34)c2c1`: the growth in the assay with NCI-H23 lung is 30.8%; with NCI-H226 lung it was 31.4%; with NCI-H322M lung it was 64.6%; in the assay with HOP-62 NSCLC it was 24.5%; in the assay on NCI-H460 lung it was 2.01% (active); in the assay with NCI-H522 lung, -34% (active). For the same compound, the growth with A549/ATCC NSCLC is 29.9%; in the assay on 786-0 renal, 51.6%; in the assay with COLO 205 colon it was -32.6% (active); in the assay on DU-145 prostate, 18.4%; in the assay on K-562 leukemia, 11.2%; in the assay on MALME-3M melanoma it was 54.2%. For the same compound, the growth in the assay on MDA-MB-231 breast is 20.8%; with RXF 393 renal, -15.7% (active); with SF-268 CNS, 41.1%; in the assay with SF-295 CNS it was -2.19% (active); with SF-539 CNS, -6.33% (active); in the assay with UACC-257 melanoma, 60.4%.

As for `Cc1ccc2c(c1)C(=O)/C(=C/c1cccc(F)c1)S2`, the growth was 101% in the assay on NCI-H23 lung; 88.5% with NCI-H226 lung; 98.2% with NCI-H322M lung; 109% in the assay with HOP-62 NSCLC; 105% in the assay with NCI-H460 lung; 93.2% in the assay with NCI-H522 lung. For the same compound, the growth in the assay with A549/ATCC NSCLC is 107%; in the assay on 786-0 renal, 103%; with COLO 205 colon, 112%; in the assay with DU-145 prostate, 111%; in the assay with K-562 leukemia, 90.7%; with MALME-3M melanoma, 97.9%. Further, the growth was 99.8% in the assay on MDA-MB-231 breast; 96.6% in the assay on RXF 393 renal; 101% in the assay with SF-268 CNS; 105% in the assay on SF-295 CNS; 100% with SF-539 CNS; 103% with UACC-257 melanoma.

As for `O=C(c1ccc(O)c(C(=O)N2Cc3ccc(OCCC[P+](c4ccccc4)(c4ccccc4)c4ccccc4)cc3C2)c1)N1Cc2cccc(F)c2C1`, the growth is 87.3% with NCI-H23 lung; 92.3% in the assay with NCI-H226 lung; 94.3% with NCI-H322M lung; 102% in the assay on HOP-62 NSCLC; 69.7% with NCI-H460 lung; 72.9% in the assay with NCI-H522 lung. Moreover, the growth in the assay with A549/ATCC NSCLC is 99.8%; in the assay on 786-0 renal, 98.5%; in the assay with COLO 205 colon, 52.3%; in the assay on DU-145 prostate, 99%; in the assay on K-562 leukemia, 27.1%; in the assay on MALME-3M melanoma, 73.2%. Also, the growth in the assay on MDA-MB-231 breast is 92.9%; in the assay on RXF 393 renal it was 96.4%; in the assay with SF-268 CNS, 92.7%; with SF-295 CNS, 84.9%; in the assay with SF-539 CNS, 55.6%; in the assay on UACC-257 melanoma it was 48.5%.

With `COc1cc(-c2nc(SC(C)C)n(C(C)C)c(=O)c2C#N)ccc1OCc1ccccc1`, the growth was 85% in the assay with NCI-H23 lung; 87.4% in the assay with NCI-H226 lung; 64.9% in the assay with NCI-H322M lung; 79% in the assay on HOP-62 NSCLC; 21% in the assay with NCI-H460 lung; 84% in the assay on NCI-H522 lung. In addition, the growth with A549/ATCC NSCLC was 36.7%; in the assay on 786-0 renal it was 34.4%; in the assay with COLO 205 colon, 34.5%; with DU-145 prostate, 99.1%; with K-562 leukemia, 38.8%; in the assay on MALME-3M melanoma, 82.4%. The growth in the assay with MDA-MB-231 breast was 75.7%; with RXF 393 renal, 91.1%; in the assay on SF-268 CNS, 85.6%; in the assay on SF-295 CNS, 80.3%; in the assay with SF-539 CNS it was 64.6%; in the assay on UACC-257 melanoma, 101%. Besides, in the assay on M14 melanoma, the growth was 105%.

Regarding `O=C(Nc1cccc(Cl)c1)Nc1nc2ccc([N+](=O)[O-])cc2o1`, the growth in the assay on NCI-H23 lung is 12.6%; with NCI-H226 lung, 29%; with NCI-H322M lung, 17.4%; with HOP-62 NSCLC, 22.2%; in the assay with NCI-H460 lung it was 7.51% (active); in the assay on NCI-H522 lung, -0.721% (active). Moreover, the growth in the assay with A549/ATCC NSCLC was 17.2%; in the assay with 786-0 renal it was 28%; in the assay on COLO 205 colon it was -5.17% (active); in the assay on DU-145 prostate it was 26.8%; in the assay on K-562 leukemia it was 12.3%; in the assay on MALME-3M melanoma it was -4.16% (active). Besides, the growth in the assay on MDA-MB-231 breast was 25.8%; in the assay on RXF 393 renal, -3.23% (active); in the assay with SF-268 CNS it was 7.72% (active); with SF-295 CNS, 24.5%; in the assay with SF-539 CNS, 11.4%; in the assay with UACC-257 melanoma, 1.92% (active). The growth in the assay on M14 melanoma was 18.2%.

Turning to `C[C@@H]1C[C@H]2C(=O)O[C@@H](C)C(NC(=O)[C@H](Cc3cc(F)cc(F)c3)NC(=O)Nc3ccc(Cl)cc3F)C(=O)N3CCC[C@H]3C(=O)N3CCCC[C@H]3C(=O)N[C@@H](CO)C(=O)N2C1` (some centres undefined), the growth is 37.9% with NCI-H23 lung; -4.63% (active) with NCI-H226 lung; 48.6% with NCI-H322M lung; 33.4% in the assay on HOP-62 NSCLC; 14.5% in the assay with NCI-H460 lung; 19.4% with NCI-H522 lung. Further, the growth is 26.2% with A549/ATCC NSCLC; 42.2% in the assay with 786-0 renal; -23% (active) in the assay on COLO 205 colon; 26.2% in the assay on DU-145 prostate; 23.6% in the assay on K-562 leukemia; 46.3% in the assay on MALME-3M melanoma. Also, the growth in the assay with MDA-MB-231 breast was 35.2%; with RXF 393 renal, -10.3% (active); in the assay with SF-268 CNS it was 31.7%; in the assay with SF-295 CNS it was 20%; in the assay on SF-539 CNS, 36.2%; with UACC-257 melanoma, 15.8%. For the same compound, the growth with M14 melanoma is 20.7%.

For the compound `Cc1cc(C)cc(C(=O)Nc2cccc(C#Cc3cccc4[nH]nc(N)c34)c2)c1`, the growth in the assay on NCI-H23 lung is 76.6%; with NCI-H226 lung it was 67.3%; in the assay with NCI-H322M lung it was 88.4%; with HOP-62 NSCLC it was 67%; in the assay with NCI-H460 lung it was 50.7%; in the assay with NCI-H522 lung, 23.6%. For the same compound, the growth in the assay on A549/ATCC NSCLC is 54.8%; in the assay on 786-0 renal, 89.9%; in the assay with COLO 205 colon, 77.9%; with DU-145 prostate, 71.9%; in the assay on K-562 leukemia it was 9.8% (active); in the assay on MALME-3M melanoma it was 86.2%. Further, the growth is 40% in the assay on MDA-MB-231 breast; -10.9% (active) in the assay with RXF 393 renal; 55% in the assay with SF-268 CNS; 65% with SF-295 CNS; 38.6% in the assay on SF-539 CNS; 90.7% in the assay on UACC-257 melanoma. Also, the growth in the assay on M14 melanoma was 43.5%.
